Laboratory results taken from PubChem BioAssay AID1813 (Broad Institute, 2009).
In all, about 300,000 compounds went through this assay and about 2,500 (0.83%) were called active. No stated cut-off is given here; in the data, active means inhibition above about 60%; inconclusive means no clear call, values can overlap the other calls; inactive means below that. What follows is part of a selection rich in actives, with near analogues and random picks from the rest.

Assay: 5' untranslated region of α-synuclein, MLPCN primary screen (AID 1813);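 further: H4 neuroglioblastoma cells stably carrying SNCA 5'UTR luciferase fusion; 0% = DMSO wells and 100% = positive control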
Settings: alpha-synuclein 5'UTR reporter, inhibitor activity; hits give high values; tested at 7.5 µM

inhibition, inactive:
Cc1ccc(CN2CCNC(=O)C2CC(=O)NCc2csc(C(C)C)n2)cc1 (stereo not drawn) 9.72%
CCCCOc1ccc(C(=O)NN2CCN(C)CC2)cc1 1.5%
CCOC(=O)c1cnc(-n2nc(C)cc2C)nc1Nc1cccc(C(C)=O)c1 17.6%
CCOc1cccc(OCCCOc2cccc3cccnc23)c1 5.95%
CCOc1ccc2c(c1)c(=O)c(S(=O)(=O)c1ccc(C)cc1)cn2CC 13%
O=C(OCC(=O)c1cccs1)C1=COCCO1 -103%
CCC1CO/C(=C(\C(=C(Cl)Cl)N2CCOCC2)[N+](=O)[O-])N1 (stereo not drawn) -4.02%
CC(C)S(=O)(=O)c1csc(NC(=O)Nc2ccc(Cl)cc2)c1Cl -49.4%
CC12CN3CCN(CC(C3)/C1=N\NC(=O)c1ccccc1N)C2 -83.3%
COC(=O)Cc1csc(Nc2c(C)n(C)n(-c3ccccc3)c2=O)n1 14.1%
C/C(=N\Nc1nc2ccccc2[nH]1)c1cccs1 -116%
COc1ccc(-n2nnnc2SCc2nc(N)nc(N3CCOCC3)n2)cc1 13.4%
Cc1cc(C)n(-c2c(F)c(F)c(COC(=O)c3ccccc3)c(F)c2F)n1 6.91%
O=C(N[C@@H](Cc1ccccc1)C(=O)OCc1ccccc1)c1nc[nH]c1C(=O)NC1CCNCC1 -8.61%
Nc1nonc1-n1nnc(C(=O)N/N=C/c2c[nH]c3ccccc23)c1-c1ccccc1 1.28%
c1ccc(NCc2cccc3ccccc23)nc1 19.1%
CN(CC(=O)NCc1cccnc1)S(=O)(=O)c1cc(Cl)ccc1Cl 5.11%
CCCCCOc1ccc(/C=C/C(=O)NCCc2nc3ccccc3[nH]2)cc1OC 14.1%
CCCCN(C)CCNC(=O)CSCc1ccc(C)cc1 0.318%
O=c1c2ccccc2nc2n1C1(CCCCC1)Cc1ccccc1-2 0.0175%
COc1ccc(Br)c2c1C(=O)CC2 8.26%
Cc1ccc(C2CC(=O)NC(SCC(=O)OCc3ccccc3)=C2C#N)o1 (stereo not drawn) -11.5%
COc1ccc(CN2CCC(n3nccc3NC(=O)CCCc3ccccc3)CC2)cc1C 23.5%
CCNS(=O)(=O)c1ccc(NC(=O)c2cncc(Br)c2)cc1 8.56%
O=S(=O)(NCc1ccc(Cl)cc1Cl)c1cccs1 -22.7%
COc1ccccc1Cn1c(=S)[nH]c2cc(C(=O)N3CCN(C)CC3)ccc2c1=O 30.1%
OCCN1CCN(c2nnc(-c3ccccc3)c3ccccc23)CC1 18.9%
Cc1c(C(=O)N2CCCc3ccccc32)oc2ccccc12 -96.2%
COc1ccc(N2CCN(C(=O)CNC(=O)c3ccc(Br)o3)CC2)cc1 0.266%
CC(=O)c1ccc(S(=O)(=O)N2CCC3(CC2)OCCO3)cc1 -7.06%
COCCC(=O)N1CCC(Oc2ccc(C(=O)NCc3ccon3)cc2)CC1 -4.68%
CNC(=O)C(=O)N/N=C/c1ccccn1 10.9%
Cc1ccc(CS(=O)(=O)c2ncc(Cl)c(C(=O)Nc3nnc(C)s3)n2)cc1 -37.4%
Cn1c(N)c(C(=O)COC(=O)c2ccccc2NCc2ccco2)c(=O)n(C)c1=O 6.96%
CCc1noc(C)c1C(=O)N1CCCC(N2CCN(c3ccc(F)cc3)CC2)C1 (stereo not drawn) 14.8%
Cc1ccc(C(=O)Nc2nnc(C3=COCCO3)o2)cc1C -10.3%
CC(=O)N1c2ccc(S(=O)(=O)N3CCCC(C(=O)Nc4cccc(F)c4)C3)cc2CC1C (stereo not drawn) 4.33%
O=C(COC(=O)Cn1[nH]c(=O)c2ccccc2c1=O)Nc1c(Cl)cccc1C(F)(F)F 4.65%
COC(=O)c1scc(C)c1NC(=O)CSc1ccc(Cl)cc1 14.7%
CCc1nc2ccccc2c(C(=O)OC2CCCCC2=O)c1C (stereo not drawn) 8.85%
Cc1ccc(CNC(=O)CCNS(=O)(=O)c2cccc3nonc23)cc1 9.75%
Oc1ccc(/C=N/Nc2ccc(C(F)(F)F)cn2)cc1O -195%
CCOC(=O)C1C(=O)NCC1c1ccccc1 (stereo not drawn) -12.2%
CC1=NNC(=O)C1Cc1c(Cl)cccc1Cl (stereo not drawn) 27%

inhibition, active:
CCCOc1ccccc1C1CC(=O)Nc2cc3c(cc21)OCO3 (stereo not drawn) 111%
CC[C@]1(O)CC2CN(CCc3c([nH]c4ccccc34)[C@@](C(=O)OC)(c3cc4c(cc3OC)N(C=O)[C@H]3[C@@](O)(C(=O)OC)[C@H](OC(C)=O)[C@]5(CC)C=CCN6CC[C@]43[C@@H]65)C2)C1 (stereo partly drawn) 102%
COc1cccc(/C=N/Nc2cc(C)nc(-c3ccccc3O)n2)c1O 82.8%
COc1ccccc1N1CCN(C(=O)c2cc(=O)c3cc(C)cc(C)c3o2)CC1 78.3%
CCOC(=O)c1c(C)[nH]c2c1-c1ccccc1C(=O)C2=O 99.5%
Cc1ccc2nc(-c3ccncc3)cc(C(=O)Nc3ccc(OC(F)F)cc3)c2c1 67.6%
CCOC(=O)c1cnc(-n2nc(C)cc2C)nc1NNc1cc(C)nc(-c2ccccc2)n1 105%
COc1ccc2c(c1)CCc1cn3ncc(C#N)c3nc1-2 68.1%
Cc1onc(-c2ccccc2Cl)c1C(=O)N(Cc1ccc(N(C)C)cc1)C(C)C 73.1%
COc1cccc(/C=N/NC(=O)c2[nH]nc3c2CCc2ccccc2-3)c1O 76.4%
CCCCCn1c(=O)c(C(=O)OCC)c(Cl)c2ccccc21 92.6%
CCCCCc1ccc(-c2ccc(OCC)cc2)nc1 79.7%
O=C(c1ccc(Cl)cc1)N1N=C(c2ccccn2)CC1(O)C(F)(F)F (stereo not drawn) 68.6%
Cc1ccc2nc(-c3ccc(Br)cc3)cn2c1 63.2%
